# DT40 TDP1 CPT: DT40-hTDP1 cell growth loss with CPT | hit rate 12% among 420,000 | chicken DT40 Tdp1-/-;hTDP1 cells + 20 nM CPT, ATP luminescence, 48 h | Potency, µM (series often up to 46.2 µM), without a hit: at the highest dose activity change, negative = growth inhibition, usual class: inhibitors; note: potency is the fitted concentration of half-maximal effect; nearly all actives have a fitted effect of over 55% in size
#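 Chicken DT40 Tdp1-/- cells complemented with human TDP1, 400 cells/well, exposed to compounds plus 20 nM camptothecin for at least 48 h at 37 C; viability read as ATP content by CellTiter-Glo luminescence.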
# IL-1B inflam inh: inhibitors of inflammasome signaling (IL-1 beta secretion); AID 743279; hit rate 4.7% among 360,000; activity change, % at 57.5 µM; THP-1 LPS/ATP IL-1B secretion, AlphaLISA, 16 h; stronger effect = lower value; in the data active = activity change below about -50%; inconclusive = mostly about -30% to -49%
#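 THP-1 cells pretreated 1 hr with compounds (up to 57.5 uM final), then stimulated with LPS (250 ng/mL final) plus ATP (1.25 mM final); secreted IL-1B measured by AlphaLISA after 16 hr, decreased signal indicating inhibition.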
# Gal4-VP16 FLuc: counter-screen for ROR gamma inhibitors: Gal4-VP16 reporter. hit rate 3.5% among 310,000. Drosophila S2 Gal4-VP16 UAS-luciferase, luminescence, 20 h. Potency, µM (highest dose often 53.6 µM), inactives show top-dose activity, negative = inhibition, hits mostly inhibitors;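 note: Gal4-VP16 expression switched on by copper sulfate through the metallothionein promoter; potency is the fitted concentration of half-maximal effect; nearly all actives have a fitted effect of over 50% in size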
# TDP1 cell noCPT: qHTS for Inhibitors of human tyrosyl-DNA phosphodiesterase 1 (TDP1): qHTS in cells in absence of CPT; Potency, µM (titrated, usually from 46.2 µM), without a hit: top-dose activity change, negative = growth inhibition, most hits filed as inhibitors; AID 686978, 2013; hit rate 15% among 420,000; DT40 Tdp1-/- hTDP1 cells, no CPT, ATP luminescence, 48 h; note: potency is the fitted concentration of half-maximal effect; nearly all actives have a fitted effect of over 55% in size
#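 Stably hTDP1-transfected Tdp1-null chicken DT40 cells were treated with library compounds minus camptothecin and grown for at least 48 hr at 37 °C, after which cellular ATP was quantified by luminescence.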
# ELG1 DNA repair: blocks ELG1-dependent DNA repair in HEK293T cells; HEK293T ELG1-luciferase reporter, luminescence, 16 h; DNA damage induced by 5-fluorouridine; Potency, µM (titrated, usually from 46.1 µM), for inactives: at the highest dose activity change, negative = inhibition, actives largely listed as inhibitors; hit rate 2.3% among 330,000; AID 504467; note: potency is the fitted concentration of half-maximal effect; nearly all actives have a fitted effect of over 55% in size
#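 5-Fluorouridine DNA damage + compound/DMSO, 2,000 cells/well, 16 h, 37 °C/5% CO2. ONE-Glo, 30 min RT, luminescence. Readout = decrease in reporter signal.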
# RORg inh: inhibitors of mouse ROR gamma transcriptional activity; Potency, µM (highest dose often 53.6 µM), for the others: at the top dose activity change, negative = inhibition, hits mostly inhibitors; P51450; Drosophila S2 Gal4-RORgamma UAS-luciferase reporter, 20 h; hit rate 5.4% among 310,000; note: potency is the fitted concentration of half-maximal effect; nearly all actives have a fitted effect of over 60% in size
# Target sequence (P51450 whole entry, looked up, the tested form may be a part): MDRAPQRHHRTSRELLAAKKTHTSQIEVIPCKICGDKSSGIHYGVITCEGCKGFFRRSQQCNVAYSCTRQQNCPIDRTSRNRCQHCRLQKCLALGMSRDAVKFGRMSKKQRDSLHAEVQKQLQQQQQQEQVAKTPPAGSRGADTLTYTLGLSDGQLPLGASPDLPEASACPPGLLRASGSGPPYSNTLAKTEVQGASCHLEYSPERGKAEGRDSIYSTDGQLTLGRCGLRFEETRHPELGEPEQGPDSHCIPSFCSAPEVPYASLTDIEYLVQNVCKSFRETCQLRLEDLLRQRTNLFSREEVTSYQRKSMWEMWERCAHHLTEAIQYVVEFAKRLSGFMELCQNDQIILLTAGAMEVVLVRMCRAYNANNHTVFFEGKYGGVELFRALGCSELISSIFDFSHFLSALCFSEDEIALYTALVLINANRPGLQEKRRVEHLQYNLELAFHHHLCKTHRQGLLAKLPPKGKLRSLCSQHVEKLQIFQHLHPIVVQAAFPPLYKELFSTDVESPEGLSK
#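 Luminescence from a UAS-regulated Photinus luciferase reporter in stably transfected Drosophila Schneider cells is measured; decreased signal marks ROR gamma inhibition. Fusion expression is induced by 700 uM copper sulfate for 20 hr.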
# Active calls of the source: *; ? = inconclusive; · = not tested or not shown; [ ] = another dose, or the depositor's remark. The list is not random: actives were taken first. Their share in the collection is about 21%. Unless noted, calls come from the whole dose curve; as a rule, active = well fitted curve in the direction sought with a large enough effect; inconclusive = small, poorly fitted or top-dose-only effect, or another doubt; inactive = no such curve, though single readings can be large; an effect the other way counts as inactive or inconclusive. % is set by controls: 0 for no effect and ±100 for the full control effect.
SMILES,DT40 TDP1 CPT,IL-1B inflam inh,Gal4-VP16 FLuc,TDP1 cell noCPT,ELG1 DNA repair,RORg inh
COC(=O)C1(C(F)(F)F)C2C=CC(C2)N1S(=O)(=O)c1ccc(C)cc1 (stereo unspecified),23µM*,15,-9%,21µM*,-1%,-18%
O=C(Nc1cccnc1Cl)C1CCCN(c2ncnc3c2nc2n3CCCCC2)C1 (stereo unspecified),?,0,-12%,?,15µM*,26%
CCOC(=O)N1CCN(C(=O)CSc2nnc(-c3cc(OC)ccc3OC)o2)CC1,15µM*,-1,4%,21µM*,?,-13%
Fc1ccccc1-c1ccc(/C=N/Nc2nc3ccccc3[nH]2)o1,?,0,3.5µM*,?,?,3.2µM*
O=C(O)c1cccc(NC(=O)c2ccc3c(c2)C(=O)N(c2ccccc2)C3=O)c1,6%,5,-21%,-9%,?,-1%
Cc1ccccc1OCC(=O)Nc1nnc(SCc2cc(=O)n3cc(Cl)ccc3n2)s1,-12%,·,·,-19%,·,·
S=c1sc2c(Cl)ncnc2n1-c1ccccc1,16µM*,-96*,?,10µM*,?,?
O=C(c1cc(C2CC2)on1)N1CCCC(N2CCN(c3cccc(C(F)(F)F)c3)CC2)C1 (stereo unspecified),?,-58*,-10%,?,?,0%
COc1cccc(C(O)c2ncc(-c3ccccc3Cl)[nH]2)c1 (stereo unspecified),?,-17,·,-18%,·,·
CC(=O)Nc1ccc(Nc2c3c4c(cccc4n(C)c2=O)C(=O)c2ccccc2-3)cc1,?,-14,-4%,?,?,6%
COc1ccc(-c2ccc(C(=O)Nc3ccccc3)c3occc23)c(C)c1,21µM*,1,·,?,·,·
CC(=O)N1c2ccc(S(=O)(=O)N(C)CC(=O)Nc3ccccc3C)cc2CC1C (stereo unspecified),-26%,6,-11%,-8%,16µM*,2%
Cc1cccc(C)c1NC(=O)CNC(=O)CNC(=O)c1ccc2ccccc2c1,-12%,-2,·,-5%,·,·
O=C(NC1CCCCC1)C(c1ccc(F)cc1)N(Cc1cccs1)C(=O)CN1C(=O)c2ccccc2S1(=O)=O (stereo unspecified),16µM*,40,-15%,16µM*,5%,-41%
COc1ccc(C(=O)Nc2cccc(C)n2)cc1S(=O)(=O)N1CCCc2ccccc21,?,?,·,16µM*,·,·
O=C(COc1ccc(Br)cc1Cl)Nc1ncn[nH]1,-10%,·,·,-12%,·,·
CC(C)(C)NC(=O)C1C(c2ccc(C(F)(F)F)cc2)=Nc2ccccc2N1C(=O)c1cccc(C(F)(F)F)c1 (stereo unspecified),?,7,·,?,·,·
O=C(c1cccc(S(=O)(=O)N2CCN(c3ccc(F)cc3)CC2)c1)N1CCCC(C(F)(F)F)C1 (stereo unspecified),3.3µM*,-17,·,4.1µM*,?,·
CCN1CCN(CCCNC(=O)Cn2nc(C)n3c(cc4cc(C)ccc43)c2=O)CC1,-12%,·,·,-23%,·,·
COc1ccccc1N1CCN(C(=O)c2ccc(S(=O)(=O)N3CCCC3)cc2)CC1,?,4,-5%,16µM*,-29%,-13%
CC1Cc2ccccc2N1C(=S)NC(=O)c1ccc(Cl)cc1Cl (stereo unspecified),?,22,0.71µM*,10µM*,-5%,0.35µM*
CCN(CC)CCN1C(=O)/C(=C\c2ccc(Cl)c([N+](=O)[O-])c2)SC1=Nc1ccc(OC)cc1,21µM*,-99*,?,16µM*,?,?
Cn1c(=O)c2c(ncn2CC(=O)OCC(=O)NCc2ccc(F)cc2)n(C)c1=O,14%,7,·,?,·,·
O=C(/C=C/c1c(F)cccc1Cl)N1CCc2ccccc2C1,?,-63*,2%,?,?,0.4µM*
O=C(Nc1ccc(C(=O)OCc2cc(=O)n3nc(C4CC4)sc3n2)cc1)c1ccccc1,-19%,·,·,-21%,·,·
SMILES,DT40 TDP1 CPT,IL-1B inflam inh,Gal4-VP16 FLuc,TDP1 cell noCPT,ELG1 DNA repair,RORg inh
Nc1ccc(Cc2ccc(C=O)cc2)cc1,-6%,·,·,12%,·,·
COC(=O)c1cccc(NC(=O)c2ccc3c(c2)C(=O)N(CC2CCCO2)C3=O)c1 (stereo unspecified),-8%,-7,-2%,-8%,-21%,27%
CC(C)c1ccc(S(=O)(=O)c2cn(CC(=O)Nc3ccc(F)cc3)c3ccccc3c2=O)cc1,-3%,·,·,3%,·,·
COc1ccccc1-n1cnc2c(c1=O)c1nc3ccccc3nc1n2CCc1ccccc1,21µM*,-23,-3%,16µM*,?,6%
COc1ccccc1CN1CC[C@@]2(CCCN(C(=O)c3ccco3)C2)C1,?,·,14%,-23%,·,3%
Cc1cc2n(n1)C(c1ccccc1)CC(c1ccc(Br)cc1)=N2 (stereo unspecified),16µM*,?,-8%,?,?,32%
C=C(C)COc1ccc(-c2[nH]ncc2Oc2ccccc2OC)c(O)c1,?,-62*,?,?,·,11µM*
C/C=C/C1Oc2ccc(OC)cc2N2C(=O)C(C)C(OCOC)C12 (stereo unspecified),·,·,0%[10 µM],·,·,0%[10 µM]
COc1nc(NCCO)nc(Nc2cc(Cl)ccc2OC)n1,-16%,-10,-15%,-22%,-2%,12%
CN1C(=O)C(CC(=O)O)S/C1=N\N=C\c1ccc(O)cc1O (stereo unspecified),-15%,2,20µM*,10%,0%,?
O=C(c1ccc([N+](=O)[O-])cc1)N1CCc2ccccc2C1,-14%,-4,-1%,-14%,15%,34%
CCC(Br)C(=O)Nc1ccc(OC)cc1 (stereo unspecified),-27%,-3,-1%,-14%,?,3%
O=C(CCc1ccccc1)NNC(=O)Nc1ccc(Br)cc1,-24%,-8,2%,-9%,?,0%
Cc1ccc(NC(=O)Cn2cc(C(F)(F)F)cc(Cl)c2=O)cc1S(=O)(=O)N1CCCCC1,?,0,·,?,?,·
C/C=C/c1ccc2c(c1)O[C@@H](CN(C)C(=O)c1ccc(F)cc1)[C@@H](C)CN([C@H](C)CO)S2(=O)=O,?,-3,·,?,·,·
CC(C)(C)n1nc2c(c1NC(=O)COc1ccc(Cl)cc1)CS(=O)(=O)C2,4%,-15,11%,3%,-12%,17%
Cc1ccc2nc(N3CCN(C(=O)C4CC4)CC3)sc2c1,-1%,·,·,-12%,·,·
O=C(Nc1nc2ccccc2n1CCN1CCCCC1)c1ccc(Cl)cc1,·,·,?,·,21%,-43%
COc1ccccc1CCC(=O)Nc1ccc2c(c1)c(=O)n(C)n2Cc1ccc(F)cc1,4.6µM*,35,·,5.2µM*,·,·
CN1C(=O)NC(c2ccccc2)(C(F)(F)F)S/C1=C(/C#N)c1nnc(N2CCOCC2)n1-c1ccccc1 (stereo unspecified),-2%,-22,?,-4%,18%,14µM*

# Screening results (PubChem BioAssay)
